Compound activity from PubChem BioAssay.
Most compounds without a hit are left out; they make up all but 4.8% or so of the library.
DAX1 inh-1 – DAX1 (NR0B1) inhibitors on StAR promoter, primary screen, cell-based, luminescence, SF-1 (NR5A1), full-length DAX-1. HEK293T StAR-luciferase reporter, SF-1/DAX-1 repression relief. inhibition, % at 6.8 µM. 1.1% of 370,000 active. AID 652010, 2013;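 active = inhibition above the mean over all tested compounds plus 3 SD, cut at about 3.6% in these data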;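 note: 0% = DAX-1 cells with DMSO and 100% = cells lacking DAX-1 with DMSO; higher inhibition means more luminescence from relief of DAX-1 repression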
DAX1 inh-2 – DAX1 (NR0B1) inhibitors, primary screen, cell-based, HEK293, Gal4-DAX1, luciferase luminescence; 0.99% of 340,000 active; AID 504766, 2011; HEK293 Gal4-DAX1 luciferase reporter; Nuclear receptor subfamily 0 group B member 1 (Homo sapiens), P51843; inhibition, % at 6.75 µM;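 active = inhibition above the mean over all tested compounds plus 3 SD, cut at about 4.2% in these data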;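 note: 0% = DAX1-transfected cells with DMSO and 100% = empty-vector control cells with DMSO; inhibition shows as a rise in luminescence from relieved DAX1 repression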
Target sequence (P51843 207-470 limits assumed): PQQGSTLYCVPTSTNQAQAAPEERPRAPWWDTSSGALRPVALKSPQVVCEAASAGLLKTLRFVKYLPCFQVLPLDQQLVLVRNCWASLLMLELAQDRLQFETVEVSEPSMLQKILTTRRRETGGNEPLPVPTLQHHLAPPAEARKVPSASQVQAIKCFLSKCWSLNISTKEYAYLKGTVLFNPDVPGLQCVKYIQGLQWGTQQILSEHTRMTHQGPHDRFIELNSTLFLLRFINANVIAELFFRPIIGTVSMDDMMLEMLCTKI
ssDAF-12 act – S. stercoralis DAF-12 nuclear receptor activators, primary screen, cell-based, luminescence, HEK293, GRIP1 co-expression, lit1-tk-luc | Nuclear hormone receptor DAF-12 (Strongyloides stercoralis) | HEK293 ssDAF-12/GRIP1 lit1-tk-luc reporter; % of 3 µM dafachronic acid response | 1% of 370,000 active | activation, % at 6.8 µM;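 active = activation above the mean over all tested compounds plus 3 SD, cut at about 0.9% in these data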;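 note: 0% = DMSO-only wells and 100% = 3 µM delta7-dafachronic acid wells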
hcDAF12 agonist – H. contortus DAF-12 nuclear receptor activators, primary screen, cell-based, luminescence, HEK293, lit1-tk-luc reporter; 1.4% of 370,000 active; AID 652067, 2013; HEK293 hcDAF-12 lit1-tk-luc reporter; 0% DMSO, 100% Δ7-dafachronic acid; activation, % at 6.8 µM;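 active = activation above the mean of all tested compounds plus 3 SD, cut at about 5.5% in these data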;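 note: 100% = response to 3 µM Δ7-dafachronic acid high control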
SMARCA2 activ – SMARCA2 (BRM) function activators, primary screen, cell-based, luminescence, high throughput; MG213 cells, MMTV-luciferase reporter, dexamethasone, overnight; AID 652017, 2013; activation, % at 9.1 µM; 1% of 370,000 active; in the data active = activation above about 7.8%;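 note: 0% = vehicle wells and 100% = reference activator wells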
hgDAF12 agonist – H. glycines DAF-12 receptor agonists, primary screen, cell-based, luminescence, HEK293, GAL4 fusion, UAS-luciferase; Nuclear hormone receptor DAF-12 (Heterodera glycines), GAL4 fusion; HEK293 GAL4-hgDAF12 UAS-luciferase reporter, agonist luminescence; normalized to butyrate control; activation, % at 6.8 µM; 1.8% of 370,000 active; AID 687014, 2013;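 active = activation above a cutoff set at the mean of all screened compounds plus 3 SD, cut at about 10% in these data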;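 note: 0% = DMSO wells and 100% = sodium butyrate wells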
DAX1 conf – DAX1 (NR0B1) inhibitors relieving SF-1 repression, confirmation, cell-based, luminescence, HEK293T, full-length DAX-1, SF-1 activated StAR promoter; AID 652134, 2013; HEK293T StAR-promoter luciferase reporter, SF-1/DAX-1 repression; inhibition, % at 6.8 µM; shares compounds with DAX1 inh-1; 87% of 2,400 active;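 active = inhibition above the average of every tested compound plus 3 SD, cut at about 3.8% in these data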;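 note: 0% = DAX-1 cells with DMSO and 100% = no DAX-1 control cells with DMSO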
SF1 mutant ctr – StAR reporter signal changes without DAX1, counter-screen for DAX1 inhibitor project, cell-based, luminescence, AF-2 mutant SF-1, transactivation; HEK293 StAR-luciferase, SF-1 AF2 mutant; inhibition, % at 6.8 µM; shares compounds with DAX1 inh-1; 78% of 2,400 active;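 active = inhibition above the mean of all tested compounds plus 3 SD, cut at about 3% in these data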;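 note: 0% = DAX-1 transfected cells with DMSO and 100% = cells without DAX-1 with DMSO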
Numbers without * were called inactive.

Screening C=CCN1[C@H](C)COc2cccc(F)c2S1(=O)=O returned DAX1 inh-1 0, ssDAF-12 act -1, hcDAF12 agonist -3, SMARCA2 activ -2 and hgDAF12 agonist -4.
N/C(=N\OC(=O)c1ccccc1)c1ccn[nH]1 was read as DAX1 inh-1 12*, DAX1 inh-2 1, ssDAF-12 act 1, hcDAF12 agonist 4, SMARCA2 activ 7, hgDAF12 agonist 10, DAX1 conf 8.2* and SF1 mutant ctr 4.9*.
`Cc1cnc(C(=O)N(c2ccccc2)C(c2ccccc2)c2nc3ccccc3[nH]2)cn1` (stereo not drawn) gave DAX1 inh-1 6.0*, ssDAF-12 act 0, hcDAF12 agonist 3, SMARCA2 activ 3, hgDAF12 agonist 9, DAX1 conf 5.0* and SF1 mutant ctr 3.7*.
`Cc1cc(NS(=O)(=O)c2ccc(NC(=O)Nc3ccccc3)cc2)no1` gave DAX1 inh-1 0, DAX1 inh-2 1, ssDAF-12 act -1, hcDAF12 agonist 0, SMARCA2 activ -1 and hgDAF12 agonist -1.
Screening CC(C)C[C@H]1CN=C(Nc2ccccc2)N1CC1CCCC1 returned DAX1 inh-1 0, DAX1 inh-2 0, ssDAF-12 act -1, hcDAF12 agonist -1, SMARCA2 activ 1 and hgDAF12 agonist -3.
Screening COc1ccc(CC(=O)NCC2CCCN(Cc3ccc(OC)cc3F)C2)cc1 (stereo not drawn) returned DAX1 inh-1 0, DAX1 inh-2 0, ssDAF-12 act -1, hcDAF12 agonist -1, SMARCA2 activ -1 and hgDAF12 agonist -2.
For CCOC(=O)/C(=N\Nc1cc(Cl)ccc1Cl)N1CC(C)OC(C)C1 (stereo not drawn) the results were DAX1 inh-1 0, DAX1 inh-2 0, ssDAF-12 act -2, hcDAF12 agonist -1, SMARCA2 activ 0 and hgDAF12 agonist 4.
For O=C(NCC(=O)N1CCCCC1)c1sc2ccccc2c1Cl the results were DAX1 inh-1 5.8*, DAX1 inh-2 2, ssDAF-12 act 0, hcDAF12 agonist 1, SMARCA2 activ 3, hgDAF12 agonist 8, DAX1 conf 5.5* and SF1 mutant ctr 3.4*.
`O=[N+]([O-])c1ccccc1S(=O)(=O)N1CCC(c2cn3ccccc3n2)CC1` gave DAX1 inh-1 -1, ssDAF-12 act -2, hcDAF12 agonist -1, SMARCA2 activ -6 and hgDAF12 agonist 1.
For O=C(Nc1ccc2c(c1)CCC2)Nc1ccc(F)cc1F the results were DAX1 inh-1 5.5*, DAX1 inh-2 2, ssDAF-12 act 0, hcDAF12 agonist 2, SMARCA2 activ 1, hgDAF12 agonist 11*, DAX1 conf 9.9* and SF1 mutant ctr 6.9*.
Screening Cc1ccccc1CNC1CCC12CCC(c1ccccc1)CC2 (stereo not drawn) returned ssDAF-12 act -1, hcDAF12 agonist -1 and hgDAF12 agonist 2.
`COc1cc(-c2cnc3c(NC=O)cc(-c4ccc(C)cc4)cn23)cc(OC)c1OC` gave DAX1 inh-1 11*, ssDAF-12 act 0, hcDAF12 agonist -2, SMARCA2 activ 1, hgDAF12 agonist -3, DAX1 conf 21* and SF1 mutant ctr -7.
For Cc1nn(-c2ccccc2)c2sc(C(=O)NCCc3ccccc3)cc12 the results were DAX1 inh-1 -1, ssDAF-12 act -2, hcDAF12 agonist 0, SMARCA2 activ -4 and hgDAF12 agonist 5.
Cc1nn(-c2ccccc2)c(Cl)c1/C=N/NC(=O)c1ccnn1C was read as DAX1 inh-1 7.2*, DAX1 inh-2 1, ssDAF-12 act 0, hcDAF12 agonist 3, SMARCA2 activ 6, hgDAF12 agonist 8, DAX1 conf 9.4* and SF1 mutant ctr 6.4*.
Screening O=C(N/N=C/c1cccc2ccccc12)c1cccc(F)c1 returned DAX1 inh-1 5.1*, DAX1 inh-2 0, ssDAF-12 act 0, hcDAF12 agonist 3, SMARCA2 activ 4, hgDAF12 agonist 8, DAX1 conf 2 and SF1 mutant ctr 2.
For CCN(CC)CCCn1c2c(c(SCC(=O)Nc3ccc(F)c(F)c3)nc1=O)CCC2 the results were DAX1 inh-1 4.7*, DAX1 inh-2 -1, ssDAF-12 act -1, hcDAF12 agonist 1, SMARCA2 activ 2, hgDAF12 agonist -1, DAX1 conf 2 and SF1 mutant ctr 2.
`O=C(CCn1nnc(-c2cccs2)n1)N1CCOCC1` gave DAX1 inh-1 2, ssDAF-12 act -1, hcDAF12 agonist 1, SMARCA2 activ -5 and hgDAF12 agonist 0.
Screening CCCCC1O[C@@H](C)[C@@H]2CN3CCc4c([nH]c5ccccc45)[C@@H]3C[C@@H]2N1C (stereo partly drawn) returned DAX1 inh-1 1, ssDAF-12 act 0, hcDAF12 agonist 1, SMARCA2 activ -1 and hgDAF12 agonist 0.
O=C(CSCc1ccccc1)N=Nc1c(O)[nH]c2ccccc12 was read as DAX1 inh-1 1, DAX1 inh-2 -1, ssDAF-12 act 0, hcDAF12 agonist 2, SMARCA2 activ 2 and hgDAF12 agonist 6.
For CCCC(C(=O)O)N1C(=O)/C(=C2\C(=O)N(C)c3ccccc32)SC1=S (stereo not drawn) the results were DAX1 inh-1 0, DAX1 inh-2 -1, ssDAF-12 act 0, hcDAF12 agonist 3, SMARCA2 activ -2 and hgDAF12 agonist 0.
Screening Cc1cccc(C#Cc2ccccc2)n1 returned DAX1 inh-1 4.9*, DAX1 inh-2 1, ssDAF-12 act 0, hcDAF12 agonist 3, SMARCA2 activ 3, hgDAF12 agonist 11*, DAX1 conf 7.3* and SF1 mutant ctr 4.9*.
